# Measured values published in article PMC4336329 (PLoS ONE, 2015).
# In all, about 310,000 compounds went through this assay and about 14,000 (4.5%) showed an effect of 50% or more. Effects have a minus sign here. Only a selection was taken, and strong results are over-represented in it overall.
# Biological target: human ether-à-go-go-related gene (hERG) potassium channel (human, UniProt Q12809)
# Experiment: primary screen, population patch clamp on CHO cells stably expressing hERG; higher = less effect of the substance
# Procedure: Briefly, Chinese hamster ovary (CHO) cells stably expressing the hERG channel were dislodged from tissue culture flasks and dispensed into PPC plates. […] During the recording, background leak currents were estimated by a 100 ms step to -80 mV from an initial holding potential of -70 mV and subtracted from the subsequent current measurement. The campaign was conducted in two phases using slight differences in recording protocol. In the first phase, the initial voltage pulse used a 100 ms step to -30 mV from a holding potential of -70 mV, a 2 s conditioning step to +25 mV, and a 2 s test step to -30 mV. During the second phase of the screen, the potential during the conditioning step was raised to +45 mV. In both phases of the campaign, a secondary voltage pulse was applied using the same parameters as the second phase initial pulse. The initial and secondary pulses were applied in the absence of compound, and upon application of 1 μM and 10 μM test concentrations. […]
# 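Note: peak tail current of the secondary pulse compared with the same well before compound.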
# human ether-à-go-go-related gene (hERG) potassium channel, sequence (Q12809 whole entry, looked up): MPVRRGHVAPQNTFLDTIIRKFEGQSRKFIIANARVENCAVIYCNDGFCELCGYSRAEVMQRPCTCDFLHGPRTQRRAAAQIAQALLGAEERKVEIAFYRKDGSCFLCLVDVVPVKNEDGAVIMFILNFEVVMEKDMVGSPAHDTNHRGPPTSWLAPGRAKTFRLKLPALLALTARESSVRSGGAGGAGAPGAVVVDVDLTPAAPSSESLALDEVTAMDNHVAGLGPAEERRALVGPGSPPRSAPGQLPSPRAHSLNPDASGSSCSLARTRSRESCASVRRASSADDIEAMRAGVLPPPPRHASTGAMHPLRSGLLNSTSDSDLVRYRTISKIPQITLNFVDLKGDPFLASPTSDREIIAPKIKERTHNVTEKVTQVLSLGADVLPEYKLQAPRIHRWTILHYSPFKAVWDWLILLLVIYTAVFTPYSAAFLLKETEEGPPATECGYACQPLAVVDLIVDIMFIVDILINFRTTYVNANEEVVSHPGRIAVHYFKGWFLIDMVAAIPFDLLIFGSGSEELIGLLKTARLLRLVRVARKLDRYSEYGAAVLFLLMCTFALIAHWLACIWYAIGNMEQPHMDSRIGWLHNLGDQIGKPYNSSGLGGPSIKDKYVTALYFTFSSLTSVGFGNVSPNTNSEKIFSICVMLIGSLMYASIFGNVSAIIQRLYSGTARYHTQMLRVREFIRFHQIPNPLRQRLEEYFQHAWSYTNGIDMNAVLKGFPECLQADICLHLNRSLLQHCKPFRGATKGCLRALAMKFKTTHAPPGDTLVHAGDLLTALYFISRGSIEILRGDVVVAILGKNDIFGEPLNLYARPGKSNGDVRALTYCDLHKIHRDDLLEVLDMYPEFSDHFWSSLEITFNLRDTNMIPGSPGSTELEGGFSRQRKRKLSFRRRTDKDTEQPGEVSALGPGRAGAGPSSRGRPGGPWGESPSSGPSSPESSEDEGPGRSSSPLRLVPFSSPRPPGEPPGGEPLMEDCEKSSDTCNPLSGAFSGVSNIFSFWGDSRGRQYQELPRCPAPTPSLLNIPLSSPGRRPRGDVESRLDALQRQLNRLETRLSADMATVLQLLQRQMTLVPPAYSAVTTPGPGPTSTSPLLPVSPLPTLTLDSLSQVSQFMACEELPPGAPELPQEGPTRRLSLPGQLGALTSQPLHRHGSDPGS
row,SMILES,"hERG current change (%, negative = inhibition) at 10uM"
1,Cc1cc(CN2CCC(n3nccc3NC(=O)c3ccccc3C)CC2)n[nH]1,-38%
2,COc1cc2c(cc1OC)CN(CCOc1ccc(Br)cc1)CC2,-68.8%
3,COc1cc(CNCCc2c[nH]c3ccccc23)ccc1OCc1ccccc1F.Cl,-52%
4,O=[N+]([O-])c1ccc(S(=O)(=O)N(CC(O)CN2CCCCC2)c2ccccc2)cc1 (centres unmarked),-80.9%
5,Cc1cccc(C(=O)Nc2c(C(=O)N3CCN(C)CC3)cnn2-c2ccccc2)c1,-15.9%
6,Cc1ccccc1-n1nnnc1SCC(=O)Nc1ccc(N2CCN(C)CC2)cc1,-35.8%
7,COc1ccccc1N1CCN(C(=O)c2ccc(-c3ccccc3)cc2)CC1,-5.25%
8,CN1CCC(N(CCc2ccccc2)C(=O)CCC(=O)O)CC1,-1.87%
9,O=C(CN1CCC(NC(=O)Nc2ccccc2)CC1)Nc1ccccc1F,-18.3%
10,COC(=O)C1=NN(c2ccc(C)cc2)C2(S1)SC(C(C)=O)=C(C)N2c1ccccc1 (centres unmarked),-10%
11,O=C(CNC(=O)c1ccco1)Nc1ccncc1,-5.14%
12,COc1ccccc1C(=O)NC(CCSC)C(=O)NNC(=O)C(C)Oc1ccccc1F (centres unmarked),0.592%
13,CCOC(=O)N1CCN(S(=O)(=O)c2ccc(C(=O)N(CCN(CC)CC)c3nc4ccc(C)cc4s3)cc2)CC1.Cl,-23.8%
14,CCOc1cc(N2CCOCC2)c(OCC)cc1NC(=O)CN1C(=O)NC2(CCCCC2)C1=O,-69.7%
15,COc1ccc(CN2CCC(n3nccc3NC(=O)C3CCCC3)CC2)c(OC)c1,-73.2%
16,Cc1ccc(S(=O)(=O)Cc2ccc(C(=O)N3CCN(c4cc(C)ccc4C)CC3)o2)cc1,-18.7%
17,O=C(Nc1ccnn1C1CCN(C/C=C/c2ccccc2)CC1)c1cccc(F)c1,-70.9%
18,CCNc1nc(SC(C)C(=O)Nc2ccccc2)nc(N(C)C)n1 (centres unmarked),11.8%
19,O=C(c1cn(-c2ccccc2)nc1-c1ccccc1)N1CCOCC1,-4.6%
20,COc1cccc2cc(C(=O)NCc3ccc(Cl)cc3)c(=O)oc12,14.4%
21,O=C(CSc1nnnn1-c1ccccc1)NCC1(N2CCCCC2)CCCCC1,-62.3%
22,COc1ccc(Cl)cc1S(=O)(=O)Oc1ccc(NC(C)=O)cc1,-51.7%

row,SMILES,"hERG current change (%, negative = inhibition) at 10uM"
1,COc1ccc(N2CCc3c(C)nc(SC)nc32)cc1,3.4%
2,COc1ccc(NC(=O)C2=C(C)Nc3ncnn3C2c2ccccc2C(F)(F)F)c(OC)c1 (centres unmarked),2.77%
3,Cc1cc(N=NC(=O)c2ccccc2)ccc1O,4.74%
4,Cc1ccc(S(=O)(=O)N2CCC(C(=O)Nc3ccc(S(=O)(=O)N4CCCC4)cc3)CC2)cc1,-10.6%
5,Cc1cc(C(=O)Nc2nc3c(s2)CCCC3)no1,-16.8%
6,Cc1nc2ncnn2c(C)c1CCC(=O)NCc1ccco1,-6.62%
7,COc1ccc(S(=O)(=O)Oc2ccc(C(=S)N3CCOCC3)cc2OC)cc1,-0.365%
8,COc1ccc(C2=CSC3=NCCN23)cc1[N+](=O)[O-],-26.1%
9,COc1ccc(CCNC(=O)COC(=O)/C=C/c2ccc(OCC#N)c(OC)c2)cc1OC,-17.1%
10,O=C(CSc1nnc(C2COc3ccccc3O2)o1)N1CCN(c2ccccc2)CC1 (centres unmarked),8.03%
11,O=C1c2ccccc2NC(c2ccc(O)cc2)N1Cc1ccco1 (centres unmarked),-24.3%
12,CCOC(=O)C(=O)N/N=C/c1ccco1,11.3%
13,CC(=O)c1cc(C(=O)NC2CCCc3c2cnn3-c2cc(C)cc(C)c2)[nH]n1 (centres unmarked),-23%
14,CCc1noc(C)c1C(=O)OC(C)C(=O)NCc1ccc(OC)cc1 (centres unmarked),-15.3%
15,COc1ccc(NC2c3ncccc3C(=O)N2Cc2cccs2)cc1 (centres unmarked),-18.4%
16,COc1cccc(N(CC(=O)N/N=C(\C)c2cccs2)S(C)(=O)=O)c1,6.58%
17,COc1ccc(-c2cc(=O)oc3cc(OC(C)C(=O)Nc4ccc(CN5CCOCC5)cc4)ccc23)cc1 (centres unmarked),-0.104%
18,O=C(COC(=O)C1CC(=O)N(Cc2ccccc2)C1)Nc1ccc2c(c1)OCO2 (centres unmarked),5.98%
19,CCc1ccc(NC(=O)C(=O)NCCN2CCN(S(C)(=O)=O)CC2)cc1,20.5%
20,Cc1ccc(/C=N/NC(=O)COc2ccccc2-c2ccccc2)cc1,-3.49%
21,Cc1cc(C(=O)NCC(c2ccco2)N2CCCC2)c2ccccc2n1 (centres unmarked),6.54%
22,CCCCN(C)CC(O)Cn1cc(/C=C/C(=O)c2cccs2)c2ccccc21 (centres unmarked),-33.7%
